According to PubChem BioAssay AID1159580 (chemical genetic matrix, 2015):
Among all 5,500 compounds or so, about 2,000 (36%) were called active. Roughly 18% stayed inconclusive and do not appear here. Cut-off read from the data, not from the text of the source: active = normalized growth mostly below about 0.91 (no sharp cut-off); inconclusive = no clear call, values can overlap the other calls; inactive = mostly above about 0.92. This is one part of the list.

Experiment: chemical genetic growth profiling, strain panel (AID 1159580);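 note: tested at 20 µM; growth read once vehicle control cultures reached saturation at 30 °C; 1 = growth at the plate median or of vehicle wells; lower values mean less growth of the strain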
Settings: S. cerevisiae deletion strains, growth OD

Measured: normalized growth

CCCCCCCCCCOc1cc2c(=O)c(C(=O)OCC)c[nH]c2cc1OCC
inactive: locus YHR030C, strain SLT2, hits give low values 1 | locus YHR079C, strain IRE1, hits give low values 0.989 | locus YJL095W, strain BCK1, hits give low values 0.978 | locus YJR066W, strain TOR1, hits give low values 0.962 | locus YLR113W, strain HOG1, hits give low values 0.942 | locus YNL183C, strain NPR1, hits give low values 0.971 | locus YOR231W, strain MKK1, hits give low values 0.977 | locus YPL256C, strain CLN2, hits give low values 0.993
